The list is not random: actives were taken first. Their share in the collection is about 19%.
SW480 rerep: induces DNA re-replication in SW480 colon adenocarcinoma cells. SW480 DNA re-replication, Hoechst DNA content imaging, 48 h. Potency, µM (top dose mostly 46.1 µM), for the others: at the highest dose re-replication activation, actives largely listed as activators. 340,000 compounds, 1.8% hits; also: potency is read from the fitted curve at half-maximal effect; % of control where 0% means no effect; nearly all actives have a fitted effect of over 55% in size
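Treated cells incubate 48 hr (37 C, 5% CO2), are stained 40 min with Hoechst, and nuclear fluorescence is enumerated; a rise in nuclei with high DNA signal marks re-replication.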
TDP1 cell CPT: DT40-hTDP1 cell growth loss with CPT; chicken DT40 Tdp1-/-;hTDP1 cells + 20 nM CPT, ATP luminescence, 48 h; Potency, µM (highest dose often 46.2 µM), inactives show at the top dose activity change, negative = growth inhibition, actives largely listed as inhibitors; 420,000 compounds, 12% hits; also: potency is read from the fitted curve at half-maximal effect; % is scaled to controls: 0 for no effect and ±100 for the full control effect; nearly all actives have a fitted effect of over 55% in size
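Chicken DT40 Tdp1-/- cells stably complemented with human TDP1 were seeded at 400 cells/well in medium containing 20 nM camptothecin, exposed to pin-transferred compounds, and grown at 37 °C for at least 48 hr. Viability was read as ATP luminescence.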
MCF10A rereplic: inducers of DNA re-replication in MCF 10A breast cells. AID 624296. 350,000 compounds, 2.9% hits. MCF 10A DNA re-replication, Hoechst nuclear intensity, 48 h. Potency, µM (titrated, usually from 46.1 µM), without a hit: at the highest dose activity, positive = re-replication, hits mostly activators; also: potency is read from the fitted curve at half-maximal effect; % of control where 0% means no effect; nearly all actives have a fitted effect of over 50% in size
Chronic BCR inh: blocks chronic active B-cell receptor signaling | Potency, µM (series often up to 46.1 µM), for inactives: at the highest dose activity change, negative = inhibition, usual class: inhibitors | 340,000 compounds, 0.05% hits | ABC-DLBCL IkBa-CBG/CBR reporter, luminescence ratio, 4 h; active = well fitted inhibition curve with a large enough effect in the signal ratio, with a control signal flat, not every such curve was filed as active; inconclusive = small, poorly fitted or top-dose-only effect, or effect the other way, or a change in a side signal; the % refers to the signal ratio;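 also: potency is read from the fitted curve at half-maximal effect; plate controls were basal doxycycline-induced cells for no effect and cells given 10 µM MG132 for full effect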
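Cell line TMD8 (human ABC DLBCL), stably expressing tet-inducible CBG68-IkBa fusion and CBR; IMDM/0.5% FBS; cpd up to 46 uM; dox induction, 4 h, 37C/5% CO2; dual luminescence; green/red ratio; MG132 control.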
IL1B secr inh: inflammasome signaling inhibition, IL-1 beta readout; 360,000 compounds, 4.7% hits; activity change, % at 57.5 µM; THP-1 LPS/ATP IL-1B secretion, AlphaLISA, 16 h; stronger effect = lower value; in the data active = activity change below about -50%; inconclusive = mostly about -30% to -49%; also: % is scaled to controls: 0 for no effect and ±100 for the full control effect
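THP-1 cells pretreated 1 hr with compounds (up to 57.5 uM final), then stimulated with LPS (250 ng/mL final) plus ATP (1.25 mM final); secreted IL-1B measured by AlphaLISA after 16 hr, decreased signal indicating inhibition.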
TDP1 cell noCPT: qHTS for Inhibitors of human tyrosyl-DNA phosphodiesterase 1 (TDP1): qHTS in cells in absence of CPT | 420,000 compounds, 15% hits | Potency, µM (top dose mostly 46.2 µM), for the others: at the top dose activity change, negative = growth inhibition, usual class: inhibitors | DT40 Tdp1-/- hTDP1 cells, no CPT, ATP luminescence, 48 h; also: potency is read from the fitted curve at half-maximal effect; % is scaled to controls: 0 for no effect and ±100 for the full control effect; nearly all actives have a fitted effect of over 55% in size
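Growth kinetics read by CellTiter-Glo luminescence after ≥48 hr at 37 °C. Cells: DT40 Tdp1-/- stably carrying human TDP1, 400 per well, compound exposure in the absence of CPT (DMSO vehicle).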
An asterisk follows results filed as active; ? = inconclusive; nt = no result shown; [ ] = another dose, or the depositor's remark. Unless noted, calls follow the shape of the dose curve; as a rule, active = well fitted curve in the direction sought with a large enough effect; inconclusive = small, poorly fitted or top-dose-only effect, or another doubt; inactive = no such curve, though single readings can be large; an effect the other way counts as inactive or inconclusive.

SMILES	SW480 rerep	TDP1 cell CPT	MCF10A rereplic	Chronic BCR inh	IL1B secr inh	TDP1 cell noCPT
Cc1ccc(CNc2ncnc3c2nnn3C)cc1	nt	-6%	nt	-16%	nt	?
Cc1cccc(C)c1-n1nnnc1SCc1nc(N)nc(N(C)C)n1	nt	2.3µM*	nt	nt	21	2.1µM*
Cc1ccc(CNC(=O)c2ccc(N3CCC4(CC3)CC(c3cccc(Br)c3)=NO4)c([N+](=O)[O-])c2)cc1	-16%	10µM*	24%	-1%	-9	?
CC(=O)C(C(c1ccccc1)N1CCCc2ccccc21)N1CCOCC1 (stereo not drawn)	0%	?	1%	nt	6	?
CC(C)[C@H](NC(=O)c1ccccc1Cl)C(=O)OCC(=O)N1CCCCC1	5%	14%	-8%	2%	6	-17%
CCOC(=O)C(C(=O)OCC)C1OC(=O)c2cc3c(cc21)C(=O)OC3C(C(=O)OCC)C(=O)OCC (stereo not drawn)	29%	?	?	-7%	-98*	-11%
COc1ccc(CN2C(=NC(=O)CCc3ccccc3)SC3CS(=O)(=O)CC32)cc1 (stereo not drawn)	-2%	5%	12%	0%	22	-10%
CCc1nc2ccc(C(=O)Nc3cc(-c4ccccc4)ccc3OC)cn2c1N(C)C(=O)c1cccc(OC)c1	nt	?	nt	nt	-76*	18µM*
O=C(CCSCc1ccc(Cl)cc1)N1CCN(c2ccccc2F)CC1	nt	-12%	nt	-1%	nt	-5%
CCc1nc(SCC(=O)NCCc2ccccc2)c2oc3ccccc3c2n1	0%	21µM*	9%	-2%	-11	?
COc1ccc(CCNC(=O)C2CCC(CNS(=O)(=O)c3ccccc3)CC2)cc1OC (stereo not drawn)	nt	nt	nt	5%	nt	nt
COC(=O)[C@H](CC(C)C)N1Cc2cc(OC)cc(OC)c2-c2ccccc2S1(=O)=O	6%	?	-12%	?	-7	16µM*
Cn1c(=O)n(C)c2cc(N3CCOCC3)c(NC(=O)c3ccc(F)cc3)cc21	19%	-28%	8%	8%	24	-1%
CCOc1ccc(C(=O)N(CN2CCCC2=O)c2ccccc2)cc1	3%	-16%	2%	?	7	?
O=C(Nc1ccccc1)N1CCc2c([nH]c3ccccc23)C1C(F)(F)F (stereo not drawn)	?	11%	?	-11%	-93*	?
CC1(C)CC(=O)C(C(c2cc([N+](=O)[O-])ccc2Cl)C2C(=O)CC(C)(C)CC2=O)C(=O)C1	12µM*	?	?	nt	41	5.8µM*
Nc1ncc(S(=O)(=O)NCc2cccc(Cl)c2)cn1	nt	-23%	nt	nt	nt	-21%
Cc1cn2c(=O)c(C(=O)N3CCN(c4ccccc4)CC3)cnc2s1	1%	3%	2%	?	-5	9%
O=C(C1CCCN(S(=O)(=O)c2ccc(Br)cc2)C1)N1CCN(Cc2ccccc2)CC1 (stereo not drawn)	6%	16µM*	15%	?	-52*	?
Cc1ccc(CNS(=O)(=O)c2ccc(-n3cccn3)cc2)cc1	nt	?	nt	nt	7	?
Cc1ccc2ccccc2[n+]1CCCS(=O)(=O)[O-]	-1%	-18%	6%	0%	0	-6%
CCN(CC(=O)Nc1ccc(C(=O)Nc2ccc(OC)cc2)cc1)Cc1nc2ccccc2c(=O)[nH]1	-19%	?	-3%	?	-9	23µM*
Cn1c(=O)n(CC(=O)OCc2ccccc2)c(=O)c2c1nc1n2CCCN1C1CCCCC1	4%	?	9.2µM*	nt	4	23µM*
CCc1ccc(OCCOCCN2CCN(C)CC2)cc1	0%	-16%	16%	0%	11	?
O=C(CNC(=O)c1cccnc1)c1ccc(F)cc1	nt	-2%	nt	nt	nt	8%
SMILES	SW480 rerep	TDP1 cell CPT	MCF10A rereplic	Chronic BCR inh	IL1B secr inh	TDP1 cell noCPT
COC(=O)c1ccc(COc2ccccc2/C=C(\C#N)C(=O)Nc2ccccc2C)cc1	-7%	6%	6%	-2%	22	0%
COc1ccccc1N1CCN(C(=O)C2CC2)CC1	12%	8%	?	nt	9	-11%
CC12CC(NC(=O)N1CCc1ccccc1)c1cc(Cl)ccc1O2 (stereo not drawn)	-6%	?	-12%	4%	-16	21µM*
CCOC(=O)c1sc(-c2ccc(OC)cc2)cc1NC(C)=O	-9%	-1%	2%	5%	2	?
O=[N+]([O-])c1cncc([N+](=O)[O-])c1Nc1cccc(O)c1	?	5.2µM*	29%	?	-18	4.1µM*
COc1ccc(CNC(=S)Nc2ccc3nc(N4CCN(C)CC4)cc(C)c3c2)cc1	9%	?	?	3%	-101*	?
CCCSc1nc(NCc2ccco2)c2c3c(sc2n1)COC(C)(C)C3	12%	-24%	?	19%	5	?
COc1ccc(NC(=O)CN(C)C(=O)c2ccc(NS(=O)(=O)c3ccc4[nH]c(=O)[nH]c4c3)cc2)cc1	-5%	8%	2%	-5%	5	5%
Cc1cc(Br)ccc1NC(=O)CNC(=O)CNc1cccc([N+](=O)[O-])c1	0%	21µM*	1%	1%	-24	?
Cc1ccc(-c2noc(-c3nnn(CC(=O)Nc4cccc(C(F)(F)F)c4)c3N)n2)cc1	nt	2.1µM*	nt	nt	nt	2.1µM*
CCc1ccccc1NC(=O)CNC(=O)c1cc(C2CC2)nn1-c1ccccc1	-10%	?	?	?	-25	-18%
CCN(CC)c1ccc(/C=N/N2C(=O)c3ccccc3C2=O)c(O)c1	-541%	-14%	?	3%	7	-21%
CCC(=O)NC1CC(=O)N(c2ccc3c(c2)OCCO3)C1 (stereo not drawn)	nt	1%	nt	?	nt	-15%
Cc1ccc(Cn2c(SCc3ccc(C(=O)NCCc4ccccc4)cc3)nc3ccncc32)cc1	nt	15µM*	nt	nt	nt	12µM*
COc1cccc2[nH]c3ccccc3c(=O)c12	?	-94%	?	-1%	0	?
CCN1CCN(C(=O)c2ccc(CNS(=O)(=O)c3cccc(OC)c3)cc2)CC1	-5%	?	13%	6%	16	-29%
CCOC(=O)N1C/C(=C\c2ccccc2)C(=O)/C(=C/c2ccccc2)C1	?	4.6µM*	?	?	?	3.7µM*
F[B-](F)(F)c1cc2ccccc2s1	3%[9.22 µM]	-24%	4%	nt	-70*	-29%

Screens as filed in PubChem BioAssay.
